{
  "source": "PubChem BioAssay (Tox21)",
  "note": "Calls of active or inactive are those of the source. Calls follow the shape of the dose curve; as a rule, active = well fitted curve in the direction sought with a large enough effect in the repeat runs; inconclusive = weak or mixed curves; inactive = flat fitted curve, though single readings scatter.",
  "data": [
    {"assay": "qHTS assay to test for compound auto fluorescence at 535 nm (green) in HepG2 cells (AID 720675); also: % is scaled to controls: 0 for no effect and ±100 for the full control effect", "conditions": "green autofluorescence 485/535 nm, 1 h; series mostly up to 91.3 µM; fluorescence, % of fluorescein control: at the top concentration", "description": "National Center for Advancing Translational Sciences [NCATS]\nNIH Chemical Genomics Center [NCGC]\nU.S. Environmental Protection Agency [EPA]\nNational Institutes of Environmental Health Sciences [NIEHS]\nNational Toxicology Program [NTP]\nU.S. Food and Drug Administration [FDA]\nCompound auto fluorescence often interferes with screening of the compound library against various biological targets and signaling pathways. Some of these compounds may have fluorophoric properties. Such properties may interfere with the assay outputs resulting in false positives and/or negatives. To decrease such complications and ensure the compound activities are relevant in terms of biological response, the Tox21 10K compound library was screened for auto fluorescence.\nFrom the fluorophores used as reporter signals in our screening assays, the auto fluorescence equivalencies of compounds against three fluorophores have been evaluated: Triamterene, Fluorescein and Rose Bengal sodium for blue, green and red fluorescence, respectively. The fluorescence intensities were measured using Excitation/Emission wavelengths at 405/460nm, 485/535nm and 540/590nm for blue, green and red labels, respectively. This assay includes the green fluorescence data.\nTox21 Assay Protocol Summary:\n2,000 HepG2 cells in 5 uL of culture medium (MEM containing 10% FBS) per well were dispensed into black wall/clear bottom 1536-well plates using a Multidrop Combi Dispenser (ThermoFisher Scientific, Waltham, MA). The assay plates were incubated overnight at 37 C to allow cell attachment to the well bottom, followed by the transfer of 23 nL compound or DMSO vehicle by a pintool work station (Kalypsys , San Diego, CA). After the assay plates were incubated for 1 hr at 37 C and 5% CO2, fluorescence intensities in the assay plates were measured by an Envision (PerkinElmer, Shelton, CT) plate reader using three labels for measuring blue, green and red fluorescence at […] 460, 535 and 590 nm respectively.", "values": [
      {"molecule": "COc1cc(C(=O)OC(COCCC(C)C)CN2CCOCC2)cc(OC)c1OC", "note": "(stereo not given)", "fluorescence, % of fluorescein control": "0.0497% [at 46 µM] (inactive)"},
      {"molecule": "Cc1c(N)c(=O)n(-c2ccccc2)n1C", "fluorescence, % of fluorescein control": "0.0089% [at 18.6 µM] (inactive)"},
      {"molecule": "CC1=CCC(O)(C(C)C)CC1", "note": "(stereo not given)", "fluorescence, % of fluorescein control": "0.0211% (inactive)"},
      {"molecule": "NC(N)=NCCN1CCCCCCC1", "fluorescence, % of fluorescein control": "0.0444% [at 18.6 µM] (inactive)"},
      {"molecule": "CCCCCCCCCCCCCCC(=O)O", "fluorescence, % of fluorescein control": "0.0803% (inactive)"},
      {"molecule": "Cc1ccc(C(=O)Nc2ccc(S(=O)(=O)O)c3cc(S(=O)(=O)O)cc(S(=O)(=O)O)c23)cc1NC(=O)c1cccc(NC(=O)Nc2cccc(C(=O)Nc3cc(C(=O)Nc4ccc(S(=O)(=O)O)c5cc(S(=O)(=O)O)cc(S(=O)(=O)O)c45)ccc3C)c2)c1", "fluorescence, % of fluorescein control": "0.0014% [at 46 µM] (inactive)"},
      {"molecule": "C[N+](C)(CCOc1ccccc1)Cc1cccs1", "fluorescence, % of fluorescein control": "-0.0053% [at 46 µM] (inactive)"},
      {"molecule": "COc1ccc2cc1Oc1cc3c(cc1OC)CC[N+](C)(C)[C@H]3Cc1ccc(cc1)Oc1c(OC)c(OC)cc3c1[C@@H](C2)[N+](C)(C)CC3", "fluorescence, % of fluorescein control": "-0.016% [at 46 µM] (inactive)"},
      {"molecule": "CC/C=C\\CCOC(C)OCC", "note": "(stereo not given)", "fluorescence, % of fluorescein control": "-0.0322% (inactive)"},
      {"molecule": "CN(C)CCN(C)CCN(C)C", "fluorescence, % of fluorescein control": "-0.137% (inactive)"},
      {"molecule": "O=C(O)c1cn(C2CC2)c2cc(N3CCNCC3)c(F)cc2c1=O", "fluorescence, % of fluorescein control": "0.0071% [at 18.6 µM] (inactive)"},
      {"molecule": "O=CN(CCO)CCO", "fluorescence, % of fluorescein control": "-0.0016% (inactive)"},
      {"molecule": "CC(C)CCCO", "fluorescence, % of fluorescein control": "-0.134% (inactive)"},
      {"molecule": "O=C(O)CNC(=O)c1ccccc1", "fluorescence, % of fluorescein control": "-0.0789% [at 46 µM] (inactive)"},
      {"molecule": "CC[N+](CC)(CC(=O)Nc1c(C)cccc1C)Cc1ccccc1", "note": "(tested in a mixture with another compound)", "fluorescence, % of fluorescein control": "0.0256% (inactive)"},
      {"molecule": "COc1cc2c(cc1OC)-c1cc3ccc(OC)c(OC)c3c[n+]1CC2", "fluorescence, % of fluorescein control": "0.174% (inactive)"},
      {"molecule": "CN1CC(=O)N/C1=N/C(=O)Nc1cccc(Cl)c1", "outcome": "inactive"},
      {"molecule": "C=CC(C)(CCC=C(C)C)OC(=O)CC", "note": "(stereo not given)", "fluorescence, % of fluorescein control": "0.0208% (inactive)"},
      {"molecule": "O=C1c2ccccc2C(=O)c2cc(O)ccc21", "fluorescence, % of fluorescein control": "0.0318% (inactive)"},
      {"molecule": "C1CCC2=NCCCN2CC1", "fluorescence, % of fluorescein control": "0.0159% (inactive)"},
      {"molecule": "NO", "fluorescence, % of fluorescein control": "-0.0058% [at 95.7 µM] (inactive)"},
      {"molecule": "Cc1ncc(COP(=O)(O)O)c(C=O)c1O", "fluorescence, % of fluorescein control": "0.0238% [at 46 µM] (inactive)"},
      {"molecule": "NC(=O)N1c2ccccc2CC(=O)c2ccccc21", "fluorescence, % of fluorescein control": "-0.0215% [at 46 µM] (inactive)"},
      {"molecule": "CC(C)(N)C#N", "fluorescence, % of fluorescein control": "0.104% [at 95.7 µM] (inactive)"},
      {"molecule": "O=C(c1ccccc1O)c1ccccc1O", "fluorescence, % of fluorescein control": "0.198% (inactive)"},
      {"molecule": "CCN(C=O)CC", "fluorescence, % of fluorescein control": "-0.0603% [at 95.7 µM] (inactive)"},
      {"molecule": "[K+]", "fluorescence, % of fluorescein control": "0.0041% (inactive)"},
      {"molecule": "CCOC(=O)COC(=O)c1ccccc1C(=O)OCC", "fluorescence, % of fluorescein control": "-0.0441% (inactive)"},
      {"molecule": "CO[C@@]1(NC(=O)CSC[C@@H](N)C(=O)O)C(=O)N2C(C(=O)O)=C(CSc3nnnn3C)CS[C@@H]21", "fluorescence, % of fluorescein control": "0.0045% [at 46 µM] (inactive)"},
      {"molecule": "c1coc(CNc2ncnc3nc[nH]c23)c1", "fluorescence, % of fluorescein control": "-0.0671% (inactive)"},
      {"molecule": "CC(C)c1ccc2ncccc2c1", "fluorescence, % of fluorescein control": "0.0421% (inactive)"},
      {"molecule": "CC(C)(C#N)Nc1nc(Cl)nc(NC2CC2)n1", "fluorescence, % of fluorescein control": "0.0099% (inactive)"},
      {"molecule": "CC1(C)OC[C@@H](COC(=O)CCc2ccc(OC[C@@H](O)CNCCNC(=O)N3CCOCC3)cc2)O1", "outcome": "inactive"},
      {"molecule": "C1CCC2(CCCCO2)OC1", "fluorescence, % of fluorescein control": "0.0938% (inactive)"},
      {"molecule": "CC1=NN(c2cccc(S(=O)(=O)O)c2)C(=O)C1", "fluorescence, % of fluorescein control": "0.0244% (inactive)"},
      {"molecule": "CC(CO)(CO)[N+](=O)[O-]", "fluorescence, % of fluorescein control": "0.0088% (inactive)"},
      {"molecule": "Nc1ccn([C@@H]2O[C@H](CO)[C@@H](O)[C@@H]2O)c(=O)n1", "fluorescence, % of fluorescein control": "0.0193% (inactive)"},
      {"molecule": "CC(=O)OCC(=O)[C@@]1(O)[C@H](C)C[C@H]2[C@@H]3CCC4=CC(=O)C=C[C@]4(C)[C@@]3(F)[C@@H](O)C[C@@]21C", "outcome": "inactive"},
      {"molecule": "C=C(C)C(=O)OCCOCCOCCOCCOC(=O)C(=C)C", "fluorescence, % of fluorescein control": "-0.0043% (inactive)"},
      {"molecule": "CCCCOC(=O)CCC(C)=O", "fluorescence, % of fluorescein control": "-0.0356% (inactive)"}
    ]}
  ]
}
